Screening results (PubChem BioAssay)
USP30 inh: inhibitors of human USP30 deubiquitinase; Ubiquitin carboxyl-terminal hydrolase 30 (Homo sapiens), Q70CQ3; purified USP30, Ub-rhodamine cleavage fluorescence; inhibition, % at 25 µM; actives 5.3% (n = 47,000); AID 1645860, 2021
Target sequence (Q70CQ3 whole entry, looked up): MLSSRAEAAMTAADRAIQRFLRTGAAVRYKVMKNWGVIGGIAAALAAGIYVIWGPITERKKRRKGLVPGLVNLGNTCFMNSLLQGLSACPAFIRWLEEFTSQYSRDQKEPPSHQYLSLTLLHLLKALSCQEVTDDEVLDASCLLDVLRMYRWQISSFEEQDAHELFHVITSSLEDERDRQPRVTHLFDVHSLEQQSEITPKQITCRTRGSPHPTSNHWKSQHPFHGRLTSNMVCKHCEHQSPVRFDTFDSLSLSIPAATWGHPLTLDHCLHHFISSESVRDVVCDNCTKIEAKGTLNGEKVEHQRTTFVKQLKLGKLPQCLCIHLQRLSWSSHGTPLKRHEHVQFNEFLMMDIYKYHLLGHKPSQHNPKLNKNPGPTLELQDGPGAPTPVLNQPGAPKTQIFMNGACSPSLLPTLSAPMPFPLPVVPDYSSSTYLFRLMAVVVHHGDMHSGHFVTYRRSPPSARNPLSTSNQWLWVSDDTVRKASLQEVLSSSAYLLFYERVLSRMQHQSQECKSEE
USP17 inh: inhibitors of human USP17 deubiquitinase; AID 1645855, 2021; actives 6.5% (n = 47,000); Ubiquitin carboxyl-terminal hydrolase 17-like protein 5 (Homo sapiens), A8MUK1; purified USP17, Ub-rhodamine cleavage fluorescence, 3 h; inhibition, % at 50 µM
USP8 inh: inhibitors of human USP8 deubiquitinase; Ubiquitin carboxyl-terminal hydrolase 8 (Homo sapiens), P40818; purified USP8, Ub-rhodamine cleavage fluorescence, 30 min; inhibition, % at 20 µM; actives 4.2% (n = 47,000); AID 1645853, 2021
* marks the source's active call; other numbers are inactive results; · = no result shown. Most compounds without a hit are left out; they make up all but 12% or so of the library. Rule as the data show it: active = inhibition above about 30%; inactive = the rest.

SMILES | USP30 inh | USP17 inh | USP8 inh
O=C(Nc1ccc2c(c1)OCO2)c1ccc2noc(-c3ccc(Cl)cc3)c2c1 | 10.5 | 37.5* | 5.1
Cc1cccc(NC(=O)C(C)n2cnc3nc(N4CCCCC4)ncc3c2=O)c1 (configuration not stated) | -192.7 | -9.0 | -179.1
COc1ccc(CCNc2nc(-c3ccccc3)cc(-c3ccccc3)c2C#N)cc1OC | 25.9 | 36.7* | 2.6
CCOc1ccccc1NC(=O)CN1c2ccc(F)cc2-c2ccccc2S1(=O)=O | 18.6 | 4.3 | 7.9
CCC[C@H]1O[C@@H]2CC(=O)O[C@@H]2C2=C1C(=O)c1c(O)cccc1C2=O | -19.5 | 84.0* | -6.8
COc1ccc(OC)c(C(C)Nc2ncnc3ccsc23)c1 (configuration not stated) | -12.1 | -9.7 | -17.6
COc1cnc(CSc2ncccn2)cc1OCC(=O)Nc1cc(C)ccc1C | 55.0* | -15.9 | -62.6
Clc1ccc2nc(N3CCc4ccccc4C3)sc2c1 | 10.5 | -5.8 | 28.4
CC1(C)OC(=O)[C@@]2(C)N[C@]1(C)C[C@@H]2C(=O)Nc1cccc2cccnc12 | -35.4 | 6.7 | 41.2*
CCN1CCN(c2nc3c(c(Nc4ccccc4)n2)C(=O)CCC3)CC1 | -17.0 | -12.9 | -12.3
Cc1cccc(N2CCN(C(=O)Cn3cc(-c4ccccc4)oc3=O)CC2)c1 | -23.8 | -12.8 | 13.9
COc1ccc(OC)c(NC(=O)C2Oc3ccccc3NC2=O)c1 (configuration not stated) | -0.3 | -11.4 | -0.5
CN1CCN(C(=O)Cc2ccc(-n3cccn3)cc2)c2nc3ccccc3nc21 | -50.3 | -18.0 | 2.0
COc1cc2c(cc1NC(=O)COc1ncnc3sccc13)oc1ccccc12 | -135.2 | 11.2 | 5.0
O=C(NCc1ccc2c(c1)OCO2)c1nc(-n2cnnc2)ccc1Br | 39.4* | 34.5* | -5.8
O=S1(=O)CCN2C(c3ccc4c(c3)CCCC4)=CSC2=N1 | 18.4 | 19.6 | 11.6
COc1ccc(N(CC(=O)Nc2cc(Cl)ccc2OC)S(=O)(=O)c2c(C)nn(C)c2C)cc1 | -10.7 | -4.5 | -3.5
Cc1ccc(CNC(=O)CN2C(=O)c3ccccc3C2c2c(-c3ccccc3)[nH]c3ccccc23)o1 (configuration not stated) | -15.2 | 36.6* | 22.5
COc1cc(C(Nc2ccc(S(=O)(=O)N3CCCC(C)C3)cc2)C(=O)NCC2CCCO2)cc(OC)c1OC (configuration not stated) | 0.0 | 4.0 | -27.8
CSc1ccccc1C(=O)Nc1nc(-c2ccncc2)cs1 | 33.6* | 54.6* | -0.8
CC(=O)N1CCOCC2(CN(Cc3ccoc3)CCO2)C1 (configuration not stated) | -28.9 | -13.8 | -26.3
COc1ccccc1NC(=O)C1CCCN(S(=O)(=O)N2CCC(C)CC2)C1 (configuration not stated) | 0.0 | 2.5 | 5.7
Cc1ccc(F)cc1NC1c2ncccc2C(=O)N1Cc1ccco1 (configuration not stated) | -24.0 | -17.9 | -4.2
COc1ccc(C(=O)N2CC[C@@H]3Oc4ccccc4S(=O)(=O)N(C)[C@H]3CC2)cc1 | 18.7 | 2.5 | 5.1
CC(C)C(=O)N1CCc2cc(-c3csc(NC(=O)CN4CCc5ccccc5C4)n3)ccc21 | -106.0 | 23.2 | 49.7*
SMILES | USP30 inh | USP17 inh | USP8 inh
Cc1nc(C2CCNC2)nc2c1CC(=O)N2Cc1ccccc1F (configuration not stated) | -7.0 | -6.3 | -6.9
Cc1ccc(OCCNC(=O)c2nc(-n3cnnc3)ccc2Br)cc1C | -110.1 | 1.0 | -51.6
Cc1c(Cl)cccc1NC(=O)c1[nH]nc2c1COc1ccccc1-2 | -181.7 | -31.0 | 35.4*
CO[C@@H]1C[C@@H](C[C@H]2CC[C@H](C)[C@H]([C@@H](C)C(=O)O)O2)O[C@]2(O[C@](C)([C@H]3CC[C@@](C)([C@@H]4O[C@@H]([C@H]5O[C@](C)(O)[C@H](C)C[C@@H]5C)C[C@@H]4C)O3)C[C@H]2C)[C@@H]1C | 34.1* | 16.3 | 7.9
O=C(N[C@@H]1CN(Cc2ccco2)[C@@H]2COC[C@@H]21)c1cscn1 | -7.4 | -6.4 | -32.7
O=C1C/C(=C\c2ccc3c(c2)OCO3)Cc2ccccc21 | 8.7 | 22.6 | 5.8
Cc1cccc(-c2noc(-c3cc(-c4ccccc4)nc4ccccc34)n2)c1 | 28.0 | 15.0 | 16.7
Cc1nc(-c2noc(-c3cccc(F)c3)n2)cn1CC(=O)Nc1ccccc1 | -4.2 | -16.6 | 38.2*
COc1cc2c(cc1NC(=O)c1ccc(-n3cnnn3)cc1)oc1ccccc12 | -5.9 | 52.6* | -0.7
O=C(c1ccc2c(c1)N(Cc1ccccc1F)C(=O)c1ccccc1S2)N1CCC2(CC1)OCCO2 | 0.6 | 12.0 | 5.6
Cc1nn(-c2ccc(Br)cc2)cc1-c1noc(C(=O)N2CCCCCC2)n1 | -5.5 | -16.0 | -100.7
O=C(c1cncnc1)N1CCCC(c2ncc(Cc3ccc(Cl)cc3)o2)C1 (configuration not stated) | 12.0 | -0.1 | -2.9
Cn1nccc1C(=O)N1CCC2(CC1)Nc1cccnc1-n1cccc12 | -11.4 | 2.1 | -5.2
O=C(CCc1cccnc1)N1CCCC2(CCCN2Cc2cccc(F)c2)C1 (configuration not stated) | 44.4* | 10.9 | -80.6
CCOc1ccccc1NC(=O)Nc1ccccc1OCc1cc(=O)n2cccc(C)c2n1 | 23.0 | 22.6 | -11.1
CCC(C)c1nnc(-c2cnc3onc(C4CC4)c3c2)o1 (configuration not stated) | -0.4 | 0.0 | -1.3
O=C(Cn1cnc2cc3c(cc21)OCCO3)NCCc1ccc(F)cc1 | -27.3 | -8.7 | -7.5
Cc1ccc(CNC(=O)c2cc(=O)nc3sc(N4CCCCCC4)nn23)cc1 | 30.7* | 3.8 | 13.6
Cc1cc(C2CN(C(=O)c3c(C(C)C)noc3C)CCO2)nc(C)n1 (configuration not stated) | 11.5 | 9.0 | 1.8
Cc1cccc(OCCn2c(CCNC(=O)C3CCCCC3)nc3ccccc32)c1 | 78.7* | 41.7* | 48.5*
CNC(=O)CN1CC2(CCN(c3ncc(F)cn3)CC2)COc2ccccc2S1(=O)=O | -356.6 | -107.4 | -43.7
COc1ccccc1C(=O)N1CCN(C(=O)c2cc(-c3ccc(F)cc3)n[nH]2)CC1 | -3.0 | -3.3 | -197.5
Cc1ccc(CNC(=O)C2CCN(c3nc4nc[nH]c(=O)c4s3)CC2)cc1 | 2.4 | 0.7 | 6.3
Cc1ccc(S(=O)(=O)Nc2ccc(NC(=O)CC3OC(=O)c4ccccc43)cc2)cc1[N+](=O)[O-] (configuration not stated) | 13.1 | 0.4 | -78.6
Oc1cc(O)cc(/C=C/c2ccc(O)c(O)c2)c1 | 30.8* | 40.1* | 1.5
SMILES | USP30 inh | USP17 inh | USP8 inh
Cc1nccc(CN2CCc3nc4cc(-c5ccoc5C)[nH]n4c(=O)c3C2)n1 | -469.6 | -117.7 | -136.1
COc1ccc(Cc2nnc(Nc3ccc(Cl)cc3)[nH]c2=O)cc1 | -27.9 | 4.6 | 5.3
CCc1noc(-c2c(C)cc(C)n2CC(=O)Nc2ccccc2CC)n1 | 6.2 | 29.2 | 0.0
COc1ccc(-c2onc(C)c2C)cc1S(=O)(=O)Nc1ccc(-c2ccno2)cc1 | 3.1 | 4.8 | 5.8
O=S(=O)(Nc1ccccc1Cc1ccccc1)c1ccc(F)cc1 | 38.2* | 36.0* | 9.7
O=C(c1cccc(Cl)c1)N1CCCn2nnc(CN3CCCCC3)c2C1 | -1.8 | -46.0 | -219.0
